# Screens from PubChem BioAssay.
# This excerpt belongs to a sample that is enriched for hits.
# Giardia FBPA inh-1 = inhibitors of Giardia lamblia fructose-1,6-bisphosphate aldolase; AID 2451; 290,000 compounds, 0.71% hits; Potency, µM (doses to about 59.6 µM), for inactives: top-dose activity, negative = inhibition, actives largely listed as inhibitors; A8B2U2; purified Giardia FBPA; also: nearly all actives have a fitted effect of over 55% in size
# Target sequence (A8B2U2 whole entry, looked up): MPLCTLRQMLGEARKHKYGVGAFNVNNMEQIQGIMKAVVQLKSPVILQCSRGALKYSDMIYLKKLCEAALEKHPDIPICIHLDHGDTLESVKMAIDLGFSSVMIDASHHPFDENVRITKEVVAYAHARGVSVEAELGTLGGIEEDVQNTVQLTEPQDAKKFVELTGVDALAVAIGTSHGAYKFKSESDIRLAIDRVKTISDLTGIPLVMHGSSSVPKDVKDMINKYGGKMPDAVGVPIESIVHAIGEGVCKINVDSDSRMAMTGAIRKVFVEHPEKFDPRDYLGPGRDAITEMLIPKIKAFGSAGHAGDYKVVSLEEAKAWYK
#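 Giardia FBPA (40 nM reagent) was preincubated 10 min at RT with compound (up to 57.5 uM final), then substrate plus GAPDH/TPI/NAD/arsenate coupling system with diaphorase/resazurin was added; resorufin fluorescence (525/598 nm) was read after 20 min.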
# Cruzain inh noDet = blocks cruzain activity in detergent-free assay; Potency, µM, for the others: max response, negative = inhibition, most hits filed as inhibitors; 200,000 compounds, 2.3% hits; purified cruzain, Z-FR-AMC fluorescence, no detergent;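 also: plate controls were enzyme without inhibitor for no effect and buffer without enzyme for full effect; nearly all actives have a fitted effect of over 40% in size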
#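 Detergent-free condition (0.00005% Triton X-100) in acetate buffer pH 5.5 with DTT. 1.5 nM enzyme and compound were pre-mixed 15 min, then 2 uM Z-FR-AMC substrate added; reaction progress from fluorescence change between first and third reads (60 s).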
# Cruzain inh Det = cruzain (T. cruzi) inhibition with detergent; Potency, µM, for the others: max response, negative = inhibition, most hits filed as inhibitors; purified cruzain, Z-FR-AMC fluorescence, 0.01% Triton; 200,000 compounds, 0.43% hits; P25779;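 also: plate controls were neutral wells for no effect and buffer without enzyme for full effect; nearly all actives have a fitted effect of over 40% in size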
#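 Enzyme 1.5 nM, Z-FR-AMC 2 uM, NaOAc 100 mM pH 5.5, DTT 5 mM, Triton X-100 0.01%; 15 min RT compound preincubation; kinetic ex360/em450, 60 s delta.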
# Giardia growth = blocks growth of Giardia lamblia trophozoites; shares compounds with Giardia FBPA inh-1; Giardia lamblia trophozoite growth inhibition; Potency, µM (doses to about 57.5 µM), for the others: at the top dose activity change, negative = inhibition, actives largely listed as inhibitors; 1,500 compounds, 5% hits; AID 2785;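 also: trophozoites exposed to compound for 48 h at 37 °C; nearly all actives have a fitted effect of over 70% in size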
# Mammalian tox = toxic to mammalian cells in Giardia aldolase counter-screen; shares compounds with Giardia FBPA inh-1; mammalian cell viability counter-screen, qHTS; Potency, µM (doses to about 57.5 µM), for inactives: at the top dose viability change, negative = toxicity, usual class: inhibitors; 1,500 compounds, 4% hits; AID 2786;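 also: Chinese hamster ovary cells used as mammalian cytotoxicity surrogate; viability measured as cellular ATP by luminescence; compound exposure lasted 48 h before reading; nearly all actives have a fitted effect of over 60% in size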
# Giardia FBPA inh-2 = confirmation of Giardia fructose-bisphosphate aldolase inhibitors; shares compounds with Giardia FBPA inh-1; purified Giardia aldolase enzyme activity, qHTS; Potency, µM (highest dose often 57.5 µM), for the others: at the top dose activity change, negative = inhibition, hits mostly inhibitors; 1,500 compounds, 5% hits; also: nearly all actives have a fitted effect of over 45% in size
# Rabbit aldolase = selectivity test for Giardia aldolase inhibitors: rabbit aldolase; shares compounds with Giardia FBPA inh-1; Rabbit muscle FBPA enzyme inhibition, selectivity counter-screen; Potency, µM (doses to about 57.5 µM), for inactives: at the highest dose activity, negative = inhibition, usual class: inhibitors; 1,500 compounds, 4% hits; AID 2794; also: nearly all actives have a fitted effect of over 60% in size
# Target sequence (P00883 whole entry, looked up): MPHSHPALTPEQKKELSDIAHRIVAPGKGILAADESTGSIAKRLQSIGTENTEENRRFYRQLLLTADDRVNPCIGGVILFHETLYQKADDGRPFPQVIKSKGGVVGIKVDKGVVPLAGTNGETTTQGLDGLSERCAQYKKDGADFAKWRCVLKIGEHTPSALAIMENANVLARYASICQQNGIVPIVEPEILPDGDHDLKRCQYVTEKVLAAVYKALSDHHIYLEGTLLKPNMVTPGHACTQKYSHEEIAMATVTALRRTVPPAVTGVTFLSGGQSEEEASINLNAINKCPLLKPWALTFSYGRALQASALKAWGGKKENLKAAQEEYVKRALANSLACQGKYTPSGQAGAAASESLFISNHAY
# GAPDH counter = counter-screen for Giardia aldolase inhibitors: GAPDH coupling enzyme. GAPDH coupling enzyme counterscreen, biochemical, qHTS. Potency, µM (top dose mostly 57.5 µM), without a hit: at the highest dose activity change, negative = inhibition, usual class: inhibitors. shares compounds with Giardia FBPA inh-1. 1,500 compounds, 6% hits; also: nearly all actives have a fitted effect of over 55% in size
# * = called active by the depositor; ? = inconclusive; · = no result given; [ ] = another dose, or the depositor's remark. Calls follow the shape of the dose curve; as a rule, active = well fitted curve in the direction sought with a large enough effect; inconclusive = small, poorly fitted or top-dose-only effect, or another doubt; inactive = no such curve, though single readings can be large; an effect the other way counts as inactive or inconclusive. Unless noted, % is scaled to controls: 0 for no effect and ±100 for the full control effect; potency is read from the fitted curve at half-maximal effect.
SMILES,Giardia FBPA inh-1,Cruzain inh noDet,Cruzain inh Det,Giardia growth,Mammalian tox,Giardia FBPA inh-2,Rabbit aldolase,GAPDH counter
CCc1ccc(NC(=O)N2CCN(c3nnc(C)c4c(C)n(-c5ccc(Cl)cc5)nc34)CC2)cc1,·,4%,10%,·,·,·,·,·
Cc1cccc(OCc2ccc(-c3nc(C#N)c(NCCN(C)C)o3)o2)c1,·,2%,-4%,·,·,·,·,·
CCOC(=O)N1CCN(C(=O)CCCn2c(=S)[nH]c3ccsc3c2=O)CC1,16µM*,·,·,-2%[10.4 µM],16%,-4%,1%,13%
COc1ccccc1OCC(=O)Nc1oc(-c2ccccc2)c(-c2ccccc2)c1C#N,16%,?,0%,·,·,·,·,·
CCOc1cc(C(c2c(C)[nH][nH]c2=O)c2c(C)[nH][nH]c2=O)cc([N+](=O)[O-])c1O,-22%,·,·,·,·,·,·,·
O=c1c(Cl)c(N2CCN(c3ccc(F)cc3)CC2)cnn1-c1nc2ccccc2s1,5%,?,3%,·,·,·,·,·
CC(C)[C@H](NC(=O)c1ccco1)C(=O)OCC(=O)c1ccc2c(c1)NC(=O)CO2,2%,·,·,·,·,·,·,·
Nc1nc(SCCc2ccccc2)c2[nH]cnc2n1,·,-10%,3%,·,·,·,·,·
[N-]=C=C1C(=O)NC(=O)C([n+]2ccc(-c3ccncc3)cc2)C1c1ccccc1C(F)(F)F (stereo not drawn),14µM*,·,·,9%[38.3 µM],?,?,?,6.5µM*
O=C(N/N=C/c1ccc(N2CCCC2)c([N+](=O)[O-])c1)c1cccnc1,5%,·,·,·,·,·,·,·
CCOC(=O)c1ccc(NC(=O)CN2C(=O)CC(c3ccc(C)c(C)c3)=Nc3ccccc32)cc1,·,?,-5%,·,·,·,·,·
O=C1CSC(=S)N1N1C(=O)c2cccc([N+](=O)[O-])c2C1=O,18µM*,·,·,?,5%,4%,11%,11%
COc1ccc(N(CC(=O)Nc2cccc(C(C)=O)c2)S(=O)(=O)c2ccccc2)c(OC)c1,·,14%,-4%,·,·,·,·,·
CC(=O)NC1C(=O)SC1(C)C (stereo not drawn),16µM*,3%,-3%,-10%,-5%,-22%,-4%,-3%
N#Cc1ccccc1NC(=S)NC(=O)c1cccnc1,14µM*,·,·,28%,4%,6%,-2%,15%
O=C(N/N=C/c1ccc([N+](=O)[O-])o1)c1ccc2c(c1)OCO2,-8%,·,·,·,·,·,·,·
CCC(=O)NC[C@H](Cc1ccc(OCCc2nc(-c3ccccc3)oc2C)cc1)N/C(C)=C\C(=O)c1ccc(C(F)(F)F)cc1,-21%,·,·,·,·,·,·,·
O=C(CCn1c(=O)c2cccn2c2ccc(F)cc21)NCCc1ccccc1Cl,·,5%,0%,·,·,·,·,·
Cc1ccc(OCCOCCN2CCCCC2)c([N+](=O)[O-])c1,20µM*,·,·,28%,-11%,-7%,3%,4%
NCCNC(=S)S,·,4%,1%,·,·,·,·,·
CC(=O)Nc1cccc(NC(=O)CSc2cn(CC(=O)N3CCCCCC3)c3ccccc23)c1,·,-13%,-6%,·,·,·,·,·
O=c1cc(CSc2nnnn2-c2ccccc2)nc2sccn12,-8%,·,·,·,·,·,·,·
CS(=O)(=O)Nc1cccc(-c2ccc3ncnc(NCc4cccs4)c3c2)c1,-3%,-6%,-7%,·,·,·,·,·
N#Cc1ccc(C(=O)Nc2ccccc2-c2nc3ccccc3s2)c(F)c1,·,-8%,0%,·,·,·,·,·
COC(=O)c1ccc(OCc2nn[nH]n2)cc1,32µM*,·,·,21%,19%,14%,12%,14%
SMILES,Giardia FBPA inh-1,Cruzain inh noDet,Cruzain inh Det,Giardia growth,Mammalian tox,Giardia FBPA inh-2,Rabbit aldolase,GAPDH counter
C=CCN(C(C(=O)OC)C(C)C)S(=O)(=O)C=C (stereo not drawn),0%,·,·,·,·,·,·,·
Cn1c(SCC(=O)c2ccc(O)c(O)c2)nnc1-c1cccs1,5µM*,·,·,10%[38.3 µM],-27%,?,-9%,-10%
CCOC(=O)c1c(-c2ccccc2)csc1NC(=O)C(C)NCCCN1CCOCC1 (stereo not drawn),18µM*,·,·,4.5µM*,-2%,-6%,-4%,-3%
COC(=O)CC1C(=O)NCCN1C(=S)NC(=O)c1ccccc1[N+](=O)[O-] (stereo not drawn),7.1µM*,7%,0%,-36%,-12%,2%,2%,13%
O=C1NC(=O)/C(=C/c2ccc(-c3cc(C(=O)O)ccc3Cl)o2)S1,32µM*,·,·,64%,8%,2%,-2%,9%
Cc1cc(C)cc(NCc2cc3c(cc2[N+](=O)[O-])OCO3)c1,-13%,-2%,-1%,·,·,·,·,·
O=C(CN1CCc2ccccc21)NCc1ccc2c(c1)OCO2,2%,-4%,-2%,·,·,·,·,·
O[C@@H]1CO[C@H]2C1OC[C@@H]2O (stereo partly drawn),2%,·,·,·,·,·,·,·
C/C(=N\NC(N)=S)c1ccc2c(c1)OCCO2,18µM*,·,·,?,-10%,11%,8%,9%
CCOc1ccc(N(CC(=O)Nc2ccc(OC)cc2)C2=NC3CS(=O)(=O)CC3S2)cc1 (stereo not drawn),13µM*,·,·,-12%,-14%,3%,6%,10%
O=C(O)[C@@H](O)[C@@H](O)C1[O][Sb][O][C@@H]1CO (stereo partly drawn),·,5%,4%,·,·,·,·,·
CC1(C)CC(=O)C(/C=N/n2cnc3ccccc3c2=O)=C(O)C1,18µM*,-2%,3%,0%,-2%,5%,-1%,3%
CCOc1ccccc1NC(=O)c1c(NCc2ccc(C)o2)sc2c1CCCCC2,·,-12%,-7%,·,·,·,·,·
COc1ccc(C2c3c(ccc4ccccc34)Oc3ncn4nc(Cc5ccc(OC)c(OC)c5)nc4c32)cc1 (stereo not drawn),1%,3%,-1%,·,·,·,·,·
COc1ccc(C(=O)Oc2cc(/C=N/NC(N)=S)ccc2OC)cc1,·,?,-8%,·,·,·,·,·
CC(C)NC(=O)CSc1nccc(-c2cccs2)n1,0%,·,·,·,·,·,·,·
Cc1cccn2c(=O)cc(CSc3nnc(NC(=O)COc4ccc(F)cc4)s3)nc12,·,-11%,-2%,·,·,·,·,·
COc1cc(C(=O)NC(=S)N2CCCCCC2)cc(OC)c1OC,16µM*,·,·,?,-6%,-3%,3%,10%
Cc1ccc(NC(=O)c2ccco2)c(OCc2cc(=O)n3cc(C)sc3n2)c1,·,4%,1%,·,·,·,·,·
COc1ccc(-c2nnc(SCC(=O)Nc3cc(F)ccc3C)o2)cc1,1%,2%,4%,·,·,·,·,·
COc1cc(/C=N/NC(=O)c2ccc(NC(=O)C3CC3)cc2)ccc1OC(C)=O,-1%,·,·,·,·,·,·,·
O=C(O)C1CC(CCCP(=O)(O)O)CCN1 (stereo not drawn),-5%,·,·,·,·,·,·,·
COc1ccc2c(c1)-c1nc(/N=C/c3cccc(OC)c3O)sc1CC2,1.4µM*,-6%,-6%,-28%[38.3 µM],-2%,?,?,?
COc1cc(C2CC(=O)N3CN(Cc4ccco4)CSC3=C2C#N)ccc1OCc1ccccc1 (stereo not drawn),?,2%,-18%,·,·,·,·,·
Cc1cccc(C(=O)N2CCc3cc(CNC(=O)c4ccc(Br)o4)ccc32)c1,·,-3%,0%,·,·,·,·,·
CN(C)c1ccc(NC(=O)Cn2c(SCc3ccc(F)cc3)nc3ccncc32)cc1,·,-4%,-6%,·,·,·,·,·
